In PubChem BioAssay (NCI):
“And” between values parts separate entries of the source, which are not always exact repeats. Identical values can stand only once. The panel holds about 83,000 compounds, 20% with a hit somewhere; the sample as a whole holds those more often.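 For each line, cells grew in 96-well plates with the test compound present at a single concentration for 48 hours.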 The source made the active and inactive calls. The calls were made as follows: active = growth percent below 10; inactive = the rest.

Key:
UACC-62 melanoma = experiment: NCI-60 one-dose screen, 48 h (100 = growth as untreated, 0 = no growth, -100 = all killed); conditions: 10 µM unless noted
TK-10 renal = experiment: as above; conditions: 10 µM unless noted

SMILES	growth (UACC-62 melanoma)	growth (TK-10 renal)
CC(C)=CCC/C(C)=C/CC/C(C)=C/CC/C(C)=C/C=C/C=C(\C)CC/C=C(\C)CC/C=C(\C)CCC=C(C)C	75.8% [100 µM] (inactive) and 45% [100 µM] (inactive)	106% [100 µM] (inactive) and -87% [100 µM] (active)
CC(=O)c1cc2c(s1)C(=O)c1ccsc1C2=O	-54.1% [100 µM] (active) and -98.1% [100 µM] (active)	-38.1% [100 µM] (active) and -100% [100 µM] (active)
COc1cc(CC2c3cc(OC)c(OC)cc3CCN2C)c(Oc2cc3c(cc2OC)-c2c(O)c(OC)cc4c2C(C3)N(C)CC4)cc1OC (stereo not given)	-60.3% [100 µM] (active) and -87.2% [100 µM] (active)	-10.6% [100 µM] (active) and -93% [100 µM] (active)
CCCn1c2c(c3ccccc3c1=O)C(=O)c1ccccc1-2	63.1% [100 µM] (inactive) and 8.48% [100 µM] (active)	88% [100 µM] (inactive) and 22.3% [100 µM] (inactive)
CC(=O)OCC1=C(C)C[C@H]([C@@H](COC(C)=O)C2CCC3C4C[C@H]5O[C@]56CC=CC(=O)[C@]6(C)C4CC[C@@]32C)OC1=O (stereo not given in full)	-91% [50 µM] (active) and -99.6% [50 µM] (active)	-97.1% [50 µM] (active) and -100% [50 µM] (active)
Oc1ccc(/C=C/c2cc(O)cc3c2C(c2cc(O)cc(O)c2)C(c2ccc(O)c(O)c2)O3)cc1 (stereo not given)	-57.3% [100 µM] (active) and -23.7% [100 µM] (active)	-15.5% [100 µM] (active) and -12.5% [100 µM] (active)
Cc1ccnc2[nH]c(-c3ccc(F)cc3)cc(=O)c12	-5.39% [100 µM] (active) and -36.2% [100 µM] (active)	66.3% [100 µM] (inactive) and 16.9% [100 µM] (inactive)
CC#CC#C/C=C1\C=CC2(OC=CC2OC(C)=O)O1 (stereo not given)	-87% [100 µM] (active) and -100% [100 µM] (active)	-20.2% [100 µM] (active) and -81% [100 µM] (active)
C/C(Cl)=N/OC(=O)Nc1ccc(S(N)(=O)=O)c(C)c1	-93.6% [100 µM] (active) and -100% [100 µM] (active)	-100% [100 µM] (active)
COc1cc2c(cc1O)Cc1c-2[n+](C)cc2cc(OC)c(OC)cc12	12.4% [100 µM] (inactive) and -100% [100 µM] (active)	89.2% [100 µM] (inactive) and 4.86% [100 µM] (active)
